Rce1 inh – yeast Ras-converting enzyme inhibition | Q03530 | yeast membranes, quenched prenylated peptide cleavage fluorescence | calls only | 290,000 tested, 0.27% active | AID 2563;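 active means fall in fluorescence gain of 50% or more versus controls, with final raw signal at or below 3038400; inconclusive means same 50% fall but final raw signal above 3038400; inactive means fall in fluorescence gain under 50%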
Rtt109 Vps75 – C. albicans Rtt109 histone acetyltransferase inhibition; AID 540336; inhibition, % at 34.9 µM; 330,000 tested, 0.16% active; purified Rtt109/Vps75, ThioGlo CoA-SH fluorescence, 4 h; Q5AAJ8;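 active means inhibition of at least 50% in every replicate; inconclusive means best replicate reaches 50% inhibition but some replicates fall short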
ALR H2O2 inh – blocks human ALR sulfhydryl oxidase activity; inhibition, % (concentration not given with the values); 290,000 tested, 3.8% active; purified ALR, DTT oxidation, H2O2 HRP-luminol luminescence; P55789;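 active means mean replicate inhibition above about 79%, with every replicate also reaching it, limit read from the data; inconclusive means only one of the two criteria met; inactive means mean below limit and not every replicate reaching it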
Target sequence (P55789 whole entry, looked up): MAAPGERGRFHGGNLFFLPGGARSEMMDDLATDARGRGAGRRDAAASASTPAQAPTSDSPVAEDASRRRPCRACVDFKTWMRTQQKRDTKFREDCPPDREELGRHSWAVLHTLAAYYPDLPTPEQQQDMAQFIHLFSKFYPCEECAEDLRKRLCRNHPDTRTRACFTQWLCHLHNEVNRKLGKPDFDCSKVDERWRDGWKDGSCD
HDAC3 inhib – blocks human histone deacetylase 3; O15379; recombinant HDAC3, fluorogenic peptide/trypsin coupled, fluorescence; inhibition, % at 8.3 µM; 320,000 tested, 0.15% active; AID 2718; in the data active means inhibition above about 26%, passing the limit was not always enough; inconclusive means no clear call, values can overlap the other calls
Efflux pump inh – blocks antifungal efflux pumps in multiplex yeast assay; S. cerevisiae Candida pump triplex, Nile Red efflux; inhibition, % at 10 µM; 330,000 tested, 0.44% active; AID 485275;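 active means plate passing quality check with inhibition over a set limit, or well fluorescence over plate mean plus 4 SD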;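 further: Nile Red retained in pooled yeast measured as flow cytometry median fluorescence; higher means more Nile Red kept so more efflux inhibition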
GRK2 aptamer HTS – human GRK2 inhibition via aptamer displacement. 330,000 tested, 0.59% active. P25098. inhibition of aptamer binding, % at 10 µM. bead flow cytometry, FAM-aptamer displacement from GRK2;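 active means inhibition of aptamer binding above 40%, roughly 3 SD of noise, on plates passing a quality check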;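 further: median bead fluorescence of bound FAM aptamer so fluorescent compounds give negative values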
GRK2 CP1 – confirmation of human GRK2 inhibitors displacing RNA aptamer; shares compounds with GRK2 aptamer HTS; bead-bound GRK2, FAM-aptamer displacement, flow cytometry; aptamer displacement, % at 10 µM; 2,000 tested, 4% active; AID 504451;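 active means aptamer displacement above 40%, near three times the noise of non-fluorescent compounds, on plates passing quality checks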;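 further: negative values mostly reflect intrinsic compound fluorescence rather than true enhancement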
Aptamer quench 1 – fluorescent aptamer quenching in GRK2 counter-screen dose response; Fluorescent RNA aptamer beads, flow cytometry; hits give high values; fluorescence change (kMESF span), kMESF (no concentration beside the values); 110 tested, under 10 active; shares compounds with GRK2 aptamer HTS;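 active means compounds whose bead fluorescence drops by more than 37 kMESF across the dose range, marking them as dye quenchers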
Aptamer quench SP – aptamer fluorescence quenching in GRK2 counter-screen. shares compounds with GRK2 aptamer HTS. Carboxyfluorescein RNA aptamer on beads, flow cytometry quenching; hits give low values. fluorescence response (% of DMSO), % at 10 µM. 2,000 tested, under 10 active;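 active means compounds that quench the bead-bound fluorescent RNA probe, cutting fluorescence to under half of the solvent control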;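 further: counterscreen run without GRK2 so only probe quenching by compound is measured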
Hits are given with their value; i = inactive; ? = inconclusive; nt = no result given. Shown are actives, neighbours in structure and some others; about 4.5% of the full set was active somewhere.

SMILES	Rce1 inh	Rtt109 Vps75	ALR H2O2 inh	HDAC3 inhib	Efflux pump inh	GRK2 aptamer HTS	GRK2 CP1	Aptamer quench SP	others
Cc1cccc(N2CCN(C(=O)CCc3nc4ccccc4c(=O)[nH]3)CC2)c1C	nt	i	i	i	i	i	nt	nt
C=C(C)C(=O)Nc1cccc(C2=NOC3(C2)C[C@@H](C(N)=O)N(C(=O)C(=C)C)C3)c1 (some centres undefined)	i	i	nt	i	i	75	43	i	Aptamer quench 1=i
COc1cc(CCC(=O)Nc2nccs2)cc(OC)c1OC	i	i	i	i	i	i	i	i
O=C(c1ccccn1)C1CCCN(Cc2cn[nH]c2-c2cc3ccccc3o2)C1 (centres undefined)	i	i	i	i	i	90	i	i
CN(C)S(=O)(=O)c1ccc(C(=O)NCCC(=O)N2CCCC2)cc1	i	i	nt	i	i	i	nt	nt
CCCN1CCN(CCCNC(=O)C(CC)n2nc(C)c3sc4ccccc4c3c2=O)CC1 (centres undefined)	i	i	i	i	i	62	i	i
O=C(NC1CCCC1)C(c1ccsc1)N(Cc1ccccc1)C(=O)Cc1cccs1 (centres undefined)	i	i	i	i	i	i	i	i
CCOC(=O)/C(C#N)=C/c1ccc(OC)c(OC)c1	i	i	i	i	i	i	nt	nt
CC1=C(C(=O)OC(C)C)C(c2cccs2)n2ncnc2N1 (centres undefined)	i	i	i	i	i	85	i	i
COc1cc(C)c(COc2ncnc3ccccc23)cc1OC	i	i	i	i	i	i	nt	nt
O=P(c1ccccc1)(c1ccccc1)c1cc(S(=O)(=O)O)ccc1O	i	i	i	i	i	74.0	52.4	i	Aptamer quench 1=i
CCCc1cc(=O)n2[nH]c(-c3ccc(Cl)cc3)cc2n1	i	i	i	i	i	i	nt	nt
O=C(CSc1nncn1-c1ccccc1)c1c[nH]c2ccccc12	i	i	i	i	i	51.0	i	i
COc1ccc(NC(=S)N2CCC(NC(=O)C3CCCCC3)CC2)cc1	i	i	i	i	i	i	nt	nt
COc1ccc(-n2c(C)cc(C(=O)CSc3nn4c(=O)c(C(C)(C)C)nnc4s3)c2C)cc1	nt	i	i	i	i	i	nt	nt
O=C(c1cccc2ccccc12)C1CCCN(C(=O)c2ccc(N3CCOCC3)cc2)C1 (centres undefined)	i	i	i	i	i	i	i	i
O=C(NC1CC1)c1cc(=S)[nH]c2ccccc12	nt	i	i	i	i	i	i	i
Cc1cc(NC(=O)c2ccccc2O)nc(C)n1	i	i	i	i	i	i	nt	nt
COc1ccc(OC)c(NC(=O)CSc2nc3c(c(=O)n(C)c(=O)n3C)n2C)c1	i	i	i	i	i	74	i	i
COc1cc(C2Nc3ccccc3C(=O)N2c2ccccc2OC)ccc1O (centres undefined)	i	i	i	i	i	i	nt	nt
COc1ccc2[nH]c(=O)c3c(c2c1)OC(C)(C)C=C3	i	i	i	i	i	i	nt	nt
COc1ccccc1CN1CC(C(=O)NCCC2=CCCCC2)CCC1=O (centres undefined)	i	i	i	i	i	i	nt	nt
CN(C(=O)c1ccc(NC(=O)Cc2ccc(NC(=O)C3CCN(C(=O)C4CCC4)CC3)cc2)cc1)C1CC1	nt	i	i	i	i	69	i	i
O=[N+]([O-])c1cccc(C=Nc2cccc3ccccc23)c1O	i	i	i	i	i	i	nt	nt
Cn1c(=O)c2c(nc(NC3CCCCC3)n2Cc2ccccc2)n(C)c1=O	i	i	i	i	i	i	nt	nt
